Bioassay records deposited in PubChem BioAssay by National Center for Advancing Translational Sciences (NCATS).
This is a sample that favours compounds with a hit; in the whole collection about 3.9% have one here.
Tb PFK block: qHTS Assay to Find Inhibitors of T. brucei phosphofructokinase; actives 0.17% (n = 330,000); AID 485367, 2010; Potency, µM (highest dose often 57.5 µM), for inactives: at the highest dose activity, negative = inhibition, hits mostly inhibitors; ATP-dependent 6-phosphofructokinase (Trypanosoma brucei brucei), O15648; T. brucei PFK, ADP-Glo luminescence;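 further: 0% = uninhibited 1x PFK enzyme wells and -100% = no-enzyme wells; nearly all actives have a fitted effect of over 60% in size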
Target sequence (O15648 whole entry, looked up): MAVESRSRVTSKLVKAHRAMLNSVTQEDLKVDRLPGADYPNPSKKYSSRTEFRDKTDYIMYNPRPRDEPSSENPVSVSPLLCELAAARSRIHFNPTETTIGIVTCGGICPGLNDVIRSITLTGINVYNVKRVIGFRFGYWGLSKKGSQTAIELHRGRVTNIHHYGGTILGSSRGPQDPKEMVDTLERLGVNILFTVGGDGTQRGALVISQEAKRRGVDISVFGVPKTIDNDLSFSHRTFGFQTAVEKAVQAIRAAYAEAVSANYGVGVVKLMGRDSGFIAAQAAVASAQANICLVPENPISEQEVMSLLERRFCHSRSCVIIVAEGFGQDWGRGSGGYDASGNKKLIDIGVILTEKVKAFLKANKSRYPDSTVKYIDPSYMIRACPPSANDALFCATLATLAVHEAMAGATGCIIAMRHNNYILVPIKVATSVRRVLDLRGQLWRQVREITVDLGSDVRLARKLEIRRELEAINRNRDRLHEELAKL
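Compounds were pin-transferred as a titration series up to 57 uM into substrate buffer (0.5 mM F6P, 0.1 mM ATP, pH 8.0), then 1.25 nM PFK was added and reactions ran 45 min before ADP-Glo detection.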
VDR inhibitor: Inhibitors of the vitamin D receptor (VDR): qHTS; actives 0.93% (n = 400,000); Potency, µM, inactives show max response, negative = inhibition, actives largely listed as inhibitors; VDR-SRC2-3 peptide fluorescence polarization, 2 h; further: on the % scale 0 is the no-effect control and ±100 the full control effect
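The screen uses fluorescence polarization to detect compounds that interfere with recruitment of the SRC2-3 coactivator peptide to VDR; plates are read after 2 h at room temperature.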
PLK1 PBD block: qHTS for Inhibitors of PLK1-PDB (polo-like kinase 1 - polo-box domain): Primary Screen; Serine/threonine-protein kinase PLK1 (Homo sapiens), P53350; Plk1 PBD binding of FITC phosphopeptide, fluorescence polarization; Potency, µM, for inactives: max response, negative = inhibition, hits mostly inhibitors; actives 2.8% (n = 360,000); further: series mostly up to about 57 µM; on the % scale 0 is the no-effect control and ±100 the full control effect; nearly all actives have a fitted effect of over 65% in size
BRCA1 expr act: qHTS Assay to Identify Small Molecule Activators of BRCA1 Expression | MCF7-BRCA1-FFLuc reporter, luminescence, 48 h; response scale: scaled: vehicle 0%, 10 µM genistein 100% | Potency, µM (highest dose often 46.1 µM), inactives show at the highest dose activation, most hits filed as activators | actives 1.1% (n = 380,000) | AID 624202, 2012; further: nearly all actives have a fitted effect of over 80% in size
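Quantitative HTS in MCF7 cells stably reporting BRCA1 expression via firefly luciferase. Compound treatment lasts 48 h at 37 °C in phenol-red free MEM. Activation is expressed relative to genistein at 10 microM and DMSO.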
An asterisk follows results filed as active; u = inconclusive; x = not tested or not shown. The call rests on the fitted dose curve; in most records, active means well fitted curve in the direction sought with a large enough effect; inconclusive means small, poorly fitted or top-dose-only effect, or another doubt; inactive means no such curve, though single readings can be large; an effect the other way counts as inactive or inconclusive. Potency means the concentration at half of the fitted maximal effect.

SMILES	Tb PFK block	VDR inhibitor	PLK1 PBD block	BRCA1 expr act
CCOc1cc(C(=S)N2CCOCC2)ccc1OS(=O)(=O)c1ccccc1	1%	-5%	-5%	-32%
Cc1cc(Cl)c(O)c(-n2nc3ccccc3n2)c1	-5%	-25%	24µM*	37%
CN(C(=O)c1cccc(NC(=O)Cc2ccccc2)c1)c1ccccc1	0%	-8%	-4%	0%
C=CCn1c(=O)c2ccccc2n2c(SCC(=O)c3ccccc3)nnc12	-6%	-29%	24µM*	-3%
COC1=C(N)C(=O)c2nc(-c3nc(C(=O)O)c(C)c(-c4ccc(OC)c(OC)c4O)c3N)ccc2C1=O	u	14µM*	-26%	u
Cc1ccc(N2C(=O)C3C4C=CC(CC4)C3C2=O)cc1[N+](=O)[O-] (stereo not given)	u	-9%	-1%	0%
Oc1ccccc1C(=S)N1CCN(c2cccc(Cl)c2)CC1	-19%	89µM*	12µM*	-24%
Cc1ccc([N+](=O)[O-])cc1S(=O)(=O)N1CCC(C)CC1	-2%	2%	38µM*	0%
COc1ccccc1-c1nc(COc2ccc(Cl)cc2Cl)no1	2%	5%	5%	4.5µM*
Cc1cnc(NC(=O)CCNC(=O)c2ccc([N+](=O)[O-])cc2)s1	2%	-19%	27µM*	2%
O=C(CSc1nc(-c2ccccc2)nc2c1Cc1ccccc1O2)Nc1ccc(C(=O)O)cc1	u	-15%	21µM*	37%
N#CC1=C(SCC(=O)NCc2ccccc2)NC(=O)CC1c1ccco1 (stereo not given)	-5%	-11%	9.5µM*	-2%
Cc1cccc(N2CCN(S(=O)(=O)c3cn(C)c(C)n3)CC2)c1C	x	7%	x	7%
CC(=O)C(Cl)C(=O)Nc1ccccc1 (stereo not given)	-5%	14µM*	2.7µM*	-16%
CSC1=NSC2=NC(=O)/C(=C/c3coc4ccc(O)cc4c3=O)C(=N)N12	-4%	u	u	-3%
CC(C)Cc1c2c([nH]c(=S)c1C#N)CCCC2	-9%	u	27µM*	7%
CSc1ccccc1NC(=O)c1ccc([N+](=O)[O-])cc1	-11%	u	24µM*	2%
O=C(O)CC(NC(=O)CCc1ccccc1)c1ccc(Cl)cc1 (stereo not given)	1%	-4%	2%	-10%
CN(C)S(=O)(=O)c1cccc(NC(=O)COC(=O)/C=C/c2ccco2)c1	u	u	30µM*	-21%
O=C(CCC(=O)N1CCSc2ccccc21)Nc1ccc(Cl)cc1	x	13%	x	x
C[C@H](O)[C@H](O)[C@H]1CNc2nc(N)[nH]c(=O)c2N1	-1%	79µM*	27µM*	-1%
Cc1ccc(NC(=O)Nc2nnc(-c3ccncc3)s2)cc1C	-2%	-1%	-3%	19%
CC(C(=O)NC1CC1)c1ncc(C(F)(F)F)cc1Cl (stereo not given)	-1%	-17%	-4%	19%
Cc1cccc(C)c1NC(=O)C1CCCN1S(=O)(=O)c1ccccc1 (stereo not given)	2%	-22%	1%	-10%
O=C1OCCN1N1CCOC1=O	x	-9%	7%	-5%
SMILES	Tb PFK block	VDR inhibitor	PLK1 PBD block	BRCA1 expr act
O=C(COc1cccc(Br)c1)N/N=C1\CCSC1	-9%	u	21µM*	-23%
CCOCCc1nnc(NC(=O)C2CCN(C(=O)c3ccco3)CC2)s1	-1%	-18%	-16%	-3%
Cc1ccccc1OCC(O)Cn1c(N2CCCCC2)nc2c1c(=O)[nH]c(=O)n2C (stereo not given)	-1%	-15%	-12%	2%
Cc1ccc(Cn2ccn(CC(=O)Nc3c(C)cc(C)cc3C)c(=O)c2=O)cc1	x	-7%	x	x
O=C(COc1ccc(Br)cc1)N1CCc2ccccc21	0%	12%	5%	7.1µM*
COc1ccc(-c2nc3ccccc3nc2-c2ccccc2)cc1	2%	u	21µM*	0%
COc1ccc(CCNC(=O)CC(C)S(=O)(=O)c2ccc3c(c2)NC(=O)CO3)cc1OC (stereo not given)	4%	16%	-2%	9%
CC1(C(=O)NS(=O)(=O)c2cccc(C#N)c2)CCN1C(=O)C/C=C/c1ccccc1 (stereo not given)	x	x	-14%	5%
CC(Sc1nc(C(C)(C)C)cc(-c2ccccc2)c1C#N)C(=O)Nc1ccccc1 (stereo not given)	-5%	u	12µM*	-16%
Cc1ncc(CO)c(/C=N/Nc2ccc(C(F)(F)F)cn2)c1O	-2%	u	27µM*	-77%
COc1ccc(N2C(S)=C(C#N)C(=O)NC23CCCCC3)cc1	5%	50µM*	-22%	-7%
O=c1c2ccccc2[nH]c(=S)n1Cc1ccccc1	-1%	13%	-6%	1%
O=S(=O)(Nc1cccc(-c2ccc(N3CCCCCC3)nn2)c1)c1ccccc1Cl	2%	-2%	-11%	75%
Cc1cccc(NC(=O)CNC(=O)COC(=O)C2CC2C)c1C (stereo not given)	0%	8%	-3%	-10%
CC(=O)Nc1ccc(-c2sc(Nc3cccc4ccccc34)n[n+]2-c2ccccc2)cc1	-2%	-5%	-12%	-48%
COc1cccc(CNC(=O)C2CCN(c3nc4ccc(Cl)cc4[nH]3)CC2)c1	x	12%	x	x
N/C(=N\OC(=O)c1csnn1)c1ccc(C(F)(F)F)cc1	-5%	0%	-7%	11µM*
COCCNS(=O)(=O)c1ccc(C2CNC(=O)C2)cc1 (stereo not given)	2%	-17%	-9%	1%
Cn1cccc1C(=O)NCCc1ccccc1	1%	2%	-11%	2%
CCCCN1CC(O)C(O)C(O)C1CO (stereo not given)	x	-2%	x	x
Cc1ccccc1NC(=O)c1cccc(NC(=O)c2ccccc2C(=O)O)c1	x	6%	-5%	-3%
CCOC(=O)c1nnc2cc(-c3ccccc3)nn2c1C	0%	14%	-8%	6.3µM*
Cc1cccc(N2C(=O)c3cccc4c(N(C)CCO)ccc(c34)C2=O)c1	2%	-1%	11µM*	-1%
COc1ccc(NC(=O)C2CCN(C(=O)[C@@H]3Cc4ccccc4CN3)CC2)cc1	1%	-11%	-4%	36%
COc1ccc(Nc2nc(N)nc(CSc3nccn3C)n2)cc1	-3%	-6%	u	3.2µM*
SMILES	Tb PFK block	VDR inhibitor	PLK1 PBD block	BRCA1 expr act
Cc1ccc(/C=N/NC(=O)c2ccc(-c3ccccc3)cc2)o1	0%	-13%	-6%	-24%
CCOC(=O)c1c(NC(=O)/C=C/c2ccc(C)cc2)sc(C(C)=O)c1C	x	2%	x	x
Cc1ccc(CNC(=O)CCCN2C(=O)COc3ccc(C)cc32)cc1	x	12%	x	x
Cc1[nH]n(-c2ccccc2)c(=O)c1-c1ccc(Cl)cc1	0%	-11%	27µM*	-7%
Cc1ccc(S(=O)(=O)N2[C@@H](c3cccc(Cl)c3)C(C(=O)O)=CC[C@H]2c2ccc(C(C)C)cc2)cc1	-8%	-21%	21µM*	2%
Cc1ccc(-c2nn(-c3ccccc3)cc2NC(=O)c2ccccc2)cc1	3%	-17%	0%	12%
c1cncc(CNc2ncncc2-c2ccoc2)c1	x	50µM*	x	x
Nc1cccc[n+]1C(c1ccnc2ccccc12)[n+]1ccccc1N	x	x	x	-3%
C(#Cc1ccccc1)C[N+]1(CC#Cc2ccccc2)CCCCC1	-1%	15%	27µM*	-65%
